Test results as given in PubChem BioAssay (EPA / NIEHS).
Results filed as inconclusive are left out. Calls of active or inactive are those of the source. How the source made its calls, unless noted: active means hit-call score of the fitted dose curve at least 0.9, where 1 is the maximum; inconclusive means response in the unintended direction; inactive means score below 0.9.

Legend:
[1] = read-out: solute carrier (SLC22A6), SLC22A6 (gene 9356); assay: LTEA_HepaRG_SLC22A6: Life Technologies and Expression Analysis (LTEA) Assay for solute carrier (SLC22A6) using HepaRG (AID 2283653; active means hit-call score of the fitted dose curve at least 0.9, where 1 is the maximum; inactive means score below 0.9); conditions: mRNA level, 48 h; actives raise or lower the signal
How it was run: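 SLC22A6 transcript was measured by TaqMan qRT-PCR, normalized to three housekeeping genes, after 48 h duplicate exposure of HepaRG cells (100 uM top, half-log steps, 0.5% DMSO); bidirectional fit against vehicle.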

[2] = Tanguay_ZF_120hpf_SWIM_legacy: (Legacy) Oregon State University Tanguay Lab 120 Hour Post-fertilization zebrafish Assay for Swim Bladder Malformation (AID 2283654);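 further: swim bladder malformation in each larva scored yes or no under brightfield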
How it was run: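 Embryos lacking chorions were exposed individually and statically to test chemical from 6 to 120 hpf at 28C, with 0.64% DMSO as vehicle. At 120 hpf, swim bladder malformation was recorded as present or absent by brightfield microscopy.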

[3] = Tanguay_ZF_120hpf_NC_legacy: (Legacy) Oregon State University Tanguay Lab 120 Hour Post-fertilization zebrafish Assay for Notochord and Tail Malformation (AID 2283656)
How it was run: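 Dechorionated 5D zebrafish, 1/well from 6 hpf; static exposure to 120 hpf, 28C, sealed, dark; final DMSO 0.64% v/v. NC scored binary (present/absent); dead embryos not scored. Fit vs DMSO baseline, gain direction.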

[4] = read-out: solute carrier (SLC10A1), SLC10A1 (gene 6554); assay: LTEA_HepaRG_SLC10A1: Life Technologies and Expression Analysis (LTEA) Assay for solute carrier (SLC10A1) using HepaRG (AID 2283657; active means hit-call score of the fitted dose curve at least 0.9, where 1 is the maximum; inactive means score below 0.9); conditions: mRNA level, 48 h; actives raise or lower the signal
How it was run: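 Transcript levels were measured by qRT-PCR after human HepaRG cells received test chemical for 48 hours, up to 100 uM in half-log dilutions. Values come from bidirectional concentration-response fitting relative to 0.5% DMSO vehicle.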

[5] = read-out: matrix metalloproteinase-1 (MMP1), MMP1 (gene 4312); assay: LTEA_HepaRG_MMP1: Life Technologies and Expression Analysis (LTEA) Assay for matrix metalloproteinase-1 (MMP1) using HepaRG (AID 2283658; active means hit-call score of the fitted dose curve at least 0.9, where 1 is the maximum; inactive means score below 0.9); conditions: mRNA level, 48 h; actives raise or lower the signal
How it was run: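 qRT-PCR (TaqMan, Fluidigm arrays) of MMP1 transcript, normalized against three housekeeping genes and fitted in both directions relative to 0.5% DMSO vehicle. Human HepaRG cultures received duplicate 48 h exposures across 8 points, highest 100 uM with half-log steps.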

[6] = tested on: Thyroperoxidase (TPO), gene 54314; assay: CCTE_Simmons_AUR_rTPO: CCTE's Amplex UltraRed Assay for Thyroperoxidase (TPO) Inhibition, Simmons Lab (AID 2283662);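 on AC50: potency for loss of signal meaning inhibition of peroxidase activity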
How it was run: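 Rat thyroid microsomes (5 ug protein) with 25 uM Amplex UltraRed and 300 uM H2O2 in 200 mM phosphate buffer, 30 min at 37C in dark; fluorescence 544/590 nm. Eight concentrations, 5 nM–87.5 uM final, 0.5% DMSO, triplicate biological replicates.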

[7] = CCTE_Simmons_CellTiterGLO_HEK293T: Viability Assessment in CCTE's Assays for Thyroperoxidase (TPO) Inhibition, Simmons Lab (AID 2283665);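 on AC50: cells exposed to compound for 24 h before readout; actives reduce ATP signal below DMSO vehicle meaning cytotoxicity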
How it was run: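 Cytotoxicity counter-screen: human HEK293T cells in low-serum (1% FBS) medium receive test chemical, 5 nM to 87.5 uM final, for 24 h; ATP is quantified by luciferase luminescence.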

[8] = Tanguay_ZF_120hpf_TR_legacy: (Legacy) Oregon State University Tanguay Lab 120 Hour Post-fertilization zebrafish Assay for Touch Response (AID 2283667)
How it was run: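 5D WT embryos; static exposure to 120 hpf, 28C, sealed/dark; DMSO 0.64% v/v final. TR scored present/absent; dead embryos excluded. Pos ctrl 5uM trimethyltin chloride.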

[9] = read-out: Cytochrome P450 (CYP24A1_1), CYP24A1 (gene 1591); assay: LTEA_HepaRG_CYP24A1_1: Life Technologies and Expression Analysis (LTEA) Assay for Cytochrome P450 (CYP24A1_1) using HepaRG (AID 2283671; active means hit-call score of the fitted dose curve at least 0.9, where 1 is the maximum; inactive means score below 0.9); conditions: mRNA level, 48 h; actives raise or lower the signal
How it was run: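 In this test, gene induction or suppression of CYP24A1 in human HepaRG liver cells is measured by qRT-PCR after 48 h chemical treatment (eight concentrations, maximum 100 uM). Values are fitted bidirectionally relative to DMSO.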

[10] = Tanguay_ZF_120hpf_TRUN_legacy: (Legacy) Oregon State University Tanguay Lab 120 Hour Post-fertilization zebrafish Assay for Truncated Body (AID 2283655)
How it was run: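 Binary presence/absence of truncated body is recorded at 120 hpf by brightfield, with non-mortality endpoints skipped after death. Exposure is static from 6 hpf in sealed dark plates at 28C, using dechorionated wild-type zebrafish, 0.64% DMSO.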

C[C@]12C=CC3=C4CCC(=O)C=C4CC[C@H]3[C@@H]1CC[C@@H]2O
outcome [1]: inactive
outcome [2]: inactive
outcome [3]: inactive
AC50 [4]: 16.1 µM (active)
outcome [5]: inactive
AC50 [6]: 7.23 µM (active)
AC50 [7]: 6.42 µM (active)
outcome [8]: inactive
outcome [9]: inactive

O=[N+]([O-])C(Br)(CO)CO
outcome [1]: inactive
outcome [2]: inactive
outcome [3]: inactive
outcome [4]: inactive
outcome [5]: inactive
outcome [8]: inactive
outcome [9]: inactive

CCN(CC)CCO
outcome [1]: inactive
outcome [2]: inactive
outcome [3]: inactive
outcome [4]: inactive
outcome [5]: inactive
outcome [8]: inactive
outcome [9]: inactive

c1ccc(C2CO2)cc1 (configuration not stated)
outcome [2]: inactive
outcome [10]: inactive
outcome [3]: inactive
outcome [8]: inactive

COC(=O)Nc1nc2ccccc2[nH]1
outcome [2]: inactive
outcome [10]: inactive
outcome [3]: inactive
AC50 [6]: 24.5 µM (active)
AC50 [7]: 1.41 µM (active)
outcome [8]: inactive

CCCCC(CC)COC(=O)c1ccc(C(=O)OCC(CC)CCCC)c(C(=O)OCC(CC)CCCC)c1 (configuration not stated)
outcome [2]: inactive
outcome [10]: inactive
outcome [3]: inactive
AC50 [6]: 12.7 µM (active)
outcome [7]: inactive
outcome [8]: inactive

COc1cc(C=O)cc2c1[C@H](COC(N)=O)[C@]1(OC(C)=O)ON2C[C@H]2[C@@H]1N2C(C)=O
outcome [2]: inactive
outcome [10]: inactive
outcome [3]: inactive

CO[C@@H]1[C@H](OC(=O)NC(=O)CCl)CC[C@]2(CO2)[C@H]1[C@@]1(C)O[C@@H]1CC=C(C)C
outcome [1]: inactive
outcome [2]: inactive
outcome [3]: inactive
AC50 [4]: 0.389 µM (active)
outcome [5]: inactive
outcome [6]: inactive
outcome [7]: inactive
outcome [8]: inactive
outcome [9]: inactive

ClC1=C(Cl)[C@]2(Cl)[C@H]3[C@H]([C@@H]4C=C[C@H]3C4)[C@@]1(Cl)C2(Cl)Cl
outcome [2]: inactive
outcome [10]: inactive
outcome [3]: inactive
outcome [8]: inactive

CC(C)COC(=O)c1ccccc1C(=O)OCC(C)C
outcome [1]: inactive
outcome [2]: inactive
outcome [3]: inactive
outcome [4]: inactive
outcome [5]: inactive
outcome [8]: inactive
outcome [9]: inactive

Cc1cc(N=Nc2ccccc2C)ccc1N
outcome [2]: inactive
AC50 [10]: 48.2 µM (active)
outcome [3]: inactive
AC50 [6]: 9.17 µM (active)
AC50 [7]: 18.9 µM (active)
AC50 [8]: 29.8 µM (active)

CN(C)C(=O)Nc1ccc(Cl)cc1
outcome [1]: inactive
outcome [2]: inactive
outcome [3]: inactive
outcome [4]: inactive
outcome [5]: inactive
AC50 [6]: 21.7 µM (active)
outcome [7]: inactive
outcome [8]: inactive
outcome [9]: inactive

O=C(Nc1ccccc1)c1ccccc1I
outcome [2]: inactive
outcome [10]: inactive
outcome [3]: inactive
outcome [8]: inactive

O=P(OCCCl)(OCCCl)OCCCl
outcome [2]: inactive

C1=Cc2cccc3cccc1c23
outcome [1]: inactive
outcome [2]: inactive
outcome [10]: inactive
outcome [3]: inactive
outcome [4]: inactive
outcome [5]: inactive
outcome [8]: inactive
outcome [9]: inactive

OCCCBr
outcome [2]: inactive
outcome [3]: inactive
outcome [8]: inactive

[As]#[In]
outcome [2]: inactive
outcome [3]: inactive
outcome [8]: inactive

CCOC(=O)[C@]1(c2ccccc2)Oc2ccccc2[C@@H]1N
outcome [2]: inactive
outcome [3]: inactive
AC50 [6]: 12.6 µM (active)
AC50 [7]: 36.6 µM (active)
outcome [8]: inactive

Clc1ccccc1Cl
outcome [2]: inactive
outcome [3]: inactive
outcome [8]: inactive

Cc1ccc(N)c(N)c1
outcome [2]: inactive
outcome [3]: inactive
AC50 [6]: 1.68 µM (active)
outcome [7]: inactive
outcome [8]: inactive

CC(O)CCO (configuration not stated)
outcome [2]: inactive
outcome [3]: inactive
outcome [8]: inactive

CC(C)N(Cc1ccccc1)C(=O)C(C)(C)C
outcome [2]: inactive
outcome [10]: inactive
outcome [3]: inactive
outcome [8]: inactive

Cc1ccc(N)cc1
outcome [2]: inactive
outcome [3]: inactive
AC50 [6]: 0.0844 µM (active)
outcome [7]: inactive
outcome [8]: inactive

CCN(CC)N=O
outcome [2]: inactive
outcome [3]: inactive
outcome [8]: inactive

Nc1ccc([N+](=O)[O-])cc1
outcome [2]: inactive
outcome [10]: inactive
outcome [3]: inactive
outcome [8]: inactive

Nc1ccc(N=Nc2ccccc2)cc1
outcome [2]: inactive
outcome [10]: inactive
AC50 [6]: 2.53 µM (active)
AC50 [7]: 40.2 µM (active)
outcome [8]: inactive

CNC(=O)Oc1cccc2c1OC(C)(C)C2
outcome [2]: inactive
AC50 [10]: 12.6 µM (active)
outcome [3]: inactive
outcome [8]: inactive
